Results from PubChem BioAssay AID1468 (National Center for Advancing Translational Sciences (NCATS), 2008).
Several values for one entry are separate records, joined by “and”; a condition that tells them apart may be missing. Identical values can stand only once. Out of some 280,000 compounds screened, about 1,100 (0.39%) were called active. Not shown: some 7% with an inconclusive outcome. Calls come from the whole dose curve; as a rule, active = well fitted inhibition curve with a large enough effect; inconclusive = small, poorly fitted or top-dose-only effect, or effect the other way; inactive = flat fitted curve, though single readings scatter. Shown is part of a subset that was picked to be rich in actives. Entries that show only a call come without a potency.

biological target: Microtubule-associated protein tau (Homo sapiens) (UniProt P10636); experiment: qHTS for Inhibitors of Tau Fibril Formation, Fluorescence Polarization; settings: K18 P301L tau heparin fibrillization, Alexa594 FP, 6 h; series mostly up to 57.7 µM; note: nearly all actives have a fitted effect of over 55% in size
Sequence (P10636 561-689 P618L limits assumed): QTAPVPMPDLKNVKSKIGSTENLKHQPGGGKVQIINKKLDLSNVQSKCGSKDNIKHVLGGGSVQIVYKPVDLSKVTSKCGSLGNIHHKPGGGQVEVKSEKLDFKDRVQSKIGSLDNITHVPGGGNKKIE
How it was run: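 Compound effects on tau fibrillization are measured by Alexa 594 fluorescence polarization (ex 555, em 632 nm). K18 P301L tau is used at 15 uM with 0.24 uM labeled tracer, and 20 uM heparin induces aggregation over 6 hr at 37 C.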
Potency is the fitted concentration of half-maximal effect.

Structure (SMILES)	Potency
CC(=O)c1cccc(Nc2ccc3cc(S(=O)(=O)N4CCC(C)CC4)ccc3n2)c1	12.6 µM (active)
Cc1ccc(Cn2cc(CCC(=O)NCc3ccc(OC(C)C)cc3)c3ccccc32)cc1	inactive
CCN(CC(=O)NCCc1ccccc1)S(=O)(=O)c1ccccc1	inactive
CCN(CC)CCNC(=O)c1cc2c(=O)oc3ccc(C)cc3c2s1	inactive
CCOC(=O)N1CCc2c(sc3c2c(=O)n(-c2ccc(CC)cc2)c(=O)n3C)C1	inactive
COC(=O)c1c(NC(=O)C(C)Oc2ccc(Cl)c(C)c2)sc(C)c1C (stereo unspecified)	inactive
Cc1ccc(-c2nnc(-c3ccc(NC(=O)c4cccs4)cc3)o2)cc1	inactive
COc1ccc2c(c1)c(N1CCCC1=O)c(C(=O)Nc1ccccc1C(F)(F)F)n2C	inactive
COC(=O)c1ccccc1NC(=O)c1ccc2c(=O)n3c(nc2c1)CCCCC3	inactive
CC1=C/C(=N\OS(=O)(=O)c2ccccc2)C=CC1=O	12.6 µM (active)
COc1ccccc1CNC(=O)CCn1c(=O)c2ccccc2n(CC(=O)Nc2ccc(Br)cc2F)c1=O	inactive
CCc1ccc(CN(Cc2ccco2)C(=O)COc2ccc(Cl)c(C)c2)cc1	inactive
O=C1OC(NC(=O)c2ccccc2)C(N2CCOCC2)=C1Cl (stereo unspecified)	inactive
CCN(CC)c1ccc2oc(=O)c(C)nc2c1	12.6 µM (active)
CN(c1ccccc1)c1nc(N)c([N+](=O)[O-])c(NCc2ccco2)n1	inactive
COc1ccc(CCNC(=O)c2ccc(-n3c(C)cc4c3CCCC4)cc2)cc1OC	inactive
COc1ccc(-c2noc(-c3ccc(N4CCN(c5ccccc5)CC4)c([N+](=O)[O-])c3)n2)cc1OC	inactive
COC(=O)c1sccc1S(=O)(=O)N(CC(=O)Nc1ccc(C)c(F)c1)c1ccc(C)c(C)c1	inactive
Cc1cc(NC(=O)Nc2ccccc2)n(-c2ccccc2)n1	inactive
COc1ccc(S(=O)(=O)NCc2cccn2Cc2cccc(C)c2)cc1Cl	inactive
CC(C)S(=O)(=O)c1csc(NC(=O)Nc2ccc(Cl)cc2)c1Cl	31.6 µM (active)

Structure (SMILES)	Potency
Cc1cc(C)c(NC(=O)CCc2c(C)nc3c(c(C)nn3C(C)(C)C)c2C)c(C)c1	inactive
CCc1nc2cccnc2n1-c1ccc(CC(=O)Nc2c(C)cccc2C)cc1	inactive
Cc1cccc(NC(=O)CSc2nc3c([nH]c4ccccc43)c(=O)n2-c2cc(C)cc(C)c2)c1	inactive
CCOc1ccc(Nc2ncnc3scc(-c4ccc(OC)cc4)c23)cc1	inactive
O=C1C(c2ccccn2)=[N+]([O-])c2ccccc21	7.94 µM (active)
CC(C)Cn1c(=O)c2ccccc2n2c(-c3cccc(Cl)c3)nnc12	inactive
O=C1CCCC2=C1C(c1ccccc1)n1c(s/c(=C/c3cccc(F)c3)c1=O)=N2 (stereo unspecified)	inactive
CC(C)(C)OC(=O)N1CCC(c2c(C(=O)Nc3ccc4c(c3)OCO4)cnn2-c2ccccc2)CC1	inactive
CCOC(=O)C1=C(C)N=c2s/c(=C\C(=O)OC)c(=O)n2C1c1ccc(OC)cc1 (stereo unspecified)	inactive
COc1cc(/C=N/NC(=O)c2ccccc2)ccc1OS(=O)(=O)c1ccccc1	35.5 µM (active)
COc1ccc(-c2csc(-c3c(N)c(C(=O)c4ccc(OC)c(OC)c4)n4ccccc34)n2)cc1	inactive
CCN(CC)S(=O)(=O)c1ccc2[nH]cc(C(=O)NCCc3ccccc3)c(=O)c2c1	12.6 µM (active) and 14.1 µM (active)
COc1cc2c(=O)c(S(=O)(=O)c3ccc(C(C)C)cc3)cn(Cc3ccccc3C)c2cc1OC	inactive
Cc1cccc(NC(=O)Cn2nc(-c3ccc(Cl)cc3)c3ccccc3c2=O)c1	inactive
Cc1ccc(Cl)cc1N1CCN(C(=O)CN2C(=O)COc3ccc(S(=O)(=O)N4CCOCC4)cc32)CC1	inactive
Cc1ccc(C)c(N2CCN(c3ccc4cc(S(=O)(=O)N5CCC(C)CC5)ccc4n3)CC2)c1	inactive
Cc1ccccc1CN1CCC(CNC(=O)c2cc3ccc4cccnc4c3[nH]2)CC1	inactive
O=c1[nH]c(=O)c2nc3ccccc3nc2[nH]1	inactive
Cc1cccc(NC(=O)c2cccc(C(F)(F)F)c2)c1	inactive
Cc1ccc(NC(=O)C2CCN(S(=O)(=O)c3cc(-c4noc(C)n4)ccc3C)CC2)c(C)c1	inactive
c1ccc(-n2nnnc2N2CCOCC2)cc1	inactive

Structure (SMILES)	Potency
Cc1ccccc1CNC(=O)c1cccc(NC(=O)c2nsc3ccccc23)c1	inactive
Cc1cc(C)c2oc(C(=O)Nc3ccc(S(=O)(=O)N(C)c4ccccc4)cc3)cc(=O)c2c1	inactive
CC(=O)c1cccc(S(=O)(=O)N2CCC(n3nnc4cc(F)ccc43)CC2)c1	inactive
O=C(NCC(c1cccnc1)N1CCc2ccccc21)c1cccc(C(F)(F)F)c1 (stereo unspecified)	inactive
COCCn1c(SCC(=O)c2cc(C)ccc2C)nc2cc(C(=O)NC3CCCC3)ccc2c1=O	inactive
COc1ccc(S(=O)(=O)NC(C)C)cc1C(=O)NC1CCCCC1	inactive
Cc1ccc2oc3c(c(=O)c2c1)C(c1ccc([N+](=O)[O-])cc1)N(CCCN1CCOCC1)C3=O (stereo unspecified)	inactive
CCc1ccc(NC(=O)CN2CCSc3ccc(S(=O)(=O)N4CCCC4)cc32)cc1	inactive
CC1CN(C(=O)N2CCC(C(=O)NCc3ccco3)CC2)c2cc(Cl)ccc2O1 (stereo unspecified)	inactive
CCOc1ccccc1CNCc1c(C(=O)O)c(C)n(Cc2ccc(C)cc2)c1C	inactive
CCOc1ccc(CNC(=O)c2cc(-c3ccc(Cl)s3)nc3ccccc23)cc1	inactive
Cc1ccc2sc(N(Cc3cccnc3)C(=O)C3COc4ccccc4O3)nc2c1C (stereo unspecified)	inactive
Cc1ccc(CNS(=O)(=O)c2ccc(C(=O)N(C)C)s2)cc1	inactive
O=c1[nH]c2ccccc2n2c(-c3ccccc3)nnc12	14.1 µM (active)
COc1cccc(NC(=O)NCc2ccc(F)cc2)c1	inactive
N#C/C(=C\C1=C(N2CCOCC2)C(=C\c2ccccc2)/CC1)C(=O)Nc1ccccc1F	25.1 µM (active)
COc1ccccc1CNC(=O)NCc1noc2ccc(C)cc12	inactive
O=C(CSc1nnnn1-c1ccc(O)cc1)N1N=C(c2ccc3ccccc3c2)CC1c1ccccc1 (stereo unspecified)	25.1 µM (active)
CCN(CC(=O)NCCc1ccccc1)S(=O)(=O)c1ccc(C)cc1	inactive
COc1cccc(Nc2nc(N)c([N+](=O)[O-])c(NCc3ccco3)n2)c1	3.16 µM (active)
COc1ccc(N2CCN(C(=O)C3CCCN(C(=O)c4cc5sccc5n4C)C3)CC2)cc1 (stereo unspecified)	inactive

Structure (SMILES)	Potency
Cc1ccc2nc(N3CCN(c4cccc(Cl)c4)CC3)c3nnnn3c2c1	inactive
COc1ccc(-n2c(=O)c3c(c4cc(OC)ccc4n3C)n(Cc3cccc(C)c3)c2=O)cc1	inactive
Cc1cccc2nc(-c3ccc(Cl)s3)c(Nc3ccc4c(c3)OCCO4)n12	inactive
CCOC(=O)N1CCc2c(sc(NCc3cccc(F)c3)c2C(=O)Nc2ccccc2OCC)C1	inactive
Cc1cc(C)cc(NS(=O)(=O)c2ccc3[nH]cc(C(=O)N4CCCCC4)c(=O)c3c2)c1	inactive
Cc1cc(NC(=O)Nc2ccc(Cl)cc2)n(-c2ccccc2)n1	inactive
O=c1c(O)c(Br)ccc2c(Br)c(O)c(O)c(O)c12	10 µM (active)
COc1ccc(-c2cn3c(C)c(C(=O)Nc4cc(C)cc(C)c4)sc3n2)cc1	inactive
COc1ccc(N2CCN(c3nc(-c4ccccc4F)nc4ccccc34)CC2)cc1	inactive
O=C(Nc1ccccc1)Nc1ccccc1C(=O)NCc1ccco1	inactive
O=C(CNS(=O)(=O)c1cccs1)N1CCN(c2ccccc2Cl)CC1	inactive
O=C(Nc1ccc(-c2nc3cc(NC(=O)c4ccccc4Cl)ccc3o2)cc1)c1ccccc1Cl	inactive
Cc1ccc(-c2nn(-c3ccccc3)cc2/C=C/C(=O)Nc2cccc(S(N)(=O)=O)c2)cc1	14.1 µM (active)
COc1ccc(OC)c(NC(=O)CSc2nc3ccccc3nc2N2CCCCC2)c1	inactive
O=S(=O)(c1ccccc1)c1nc(-c2ccc(Cl)cc2Cl)oc1N1CCCCC1	inactive
CCc1cccc(NC(=O)CSc2nccn2C)c1	inactive
COc1ccc(Nc2nc(Cl)nc(NCc3ccco3)n2)cc1	inactive
Cc1cccc(CC(=O)N2CC(=O)Nc3ccc(F)cc3C2c2ccccc2)c1 (stereo unspecified)	inactive
